Outcome and AC50 data for 39 compounds are collected here from PubChem BioAssay (EPA / NIEHS).

Results filed as inconclusive are left out. Some compounds were tested as several samples or in several runs, with calls that do not always agree. Active and inactive are the calls of the source. How the source made its calls: active means hit-call score of the fitted dose curve at least 0.9, where 1 is the maximum; inconclusive means response in the unintended direction; inactive means score below 0.9.

In this assay the target is Cellular tumor antigen p53 (Homo sapiens) (UniProt P04637). As to the kind of experiment: TOX21_p53_BLA_p2_ratio: Tox21 HCT-116 p53 Agonism Beta-lactamase Assay, Ratio, Phase 2 (AID 2283592). An excerpt: TOX21_p53_BLA_p2 is a cell-based, single-readout assay that uses HCT116, a human intestinal cell line, […] in a 1536-well plate.TOX21_p53_BLA_p2_ratio is an assay readout measuring reporter gene via receptor activity and designed using inducible reporter (beta lactamase induction) detected with GAL4 b-lactamase reporter gene. The signal is derived from the ratio of cleaved (ch2) to uncleaved (ch1) reporter gene substrate used as the measure of target activity.Data from the assay component TOX21_p53_BLA_p2_ratio was analyzed into 1 assay endpoint. This assay endpoint, TOX21_p53_BLA_p2_ratio, was analyzed in the positive analysis fitting direction relative to DMSO as the negative control and baseline of activity. Using a type of inducible reporter, gain-of-signal activity can be used to understand changes in the reporter gene as they relate to the gene TP53. Furthermore, this assay endpoint can be referred to as a primary readout, because this assay has produced multiple assay endpoints and this ratio serves a reporter gene function to understand target activity. To generalize the intended target to other relatable targets, this assay endpoint is annotated to the DNA binding intended target family, where the subfamily is tumor suppressor.
Cellular tumor antigen p53 (Homo sapiens), sequence (P04637 whole entry, looked up, the tested form may be a part): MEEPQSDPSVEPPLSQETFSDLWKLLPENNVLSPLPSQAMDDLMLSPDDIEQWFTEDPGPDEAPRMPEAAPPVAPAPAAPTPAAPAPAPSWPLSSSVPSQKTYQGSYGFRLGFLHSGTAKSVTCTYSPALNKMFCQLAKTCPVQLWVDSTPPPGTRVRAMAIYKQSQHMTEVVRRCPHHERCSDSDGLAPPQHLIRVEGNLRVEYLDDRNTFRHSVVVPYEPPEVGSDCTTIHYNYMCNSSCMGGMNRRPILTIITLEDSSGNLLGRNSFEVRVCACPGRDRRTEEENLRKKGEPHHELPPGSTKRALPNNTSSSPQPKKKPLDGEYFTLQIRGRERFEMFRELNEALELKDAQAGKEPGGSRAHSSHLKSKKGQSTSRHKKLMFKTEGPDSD
Thawing Method: Place 14 mL of pre-warmed thaw medium into a 15 mL of conical tub. Remove the vial of cells to be thawed from liquid nitrogen and thaw rapidly by placing at 37C in a water bath with gentle agitation for 1-2 minutes. Decontaminate the vial by wiping with 70% ethanol before opening in a biological safety cabinet. Transfer the vial contents drop-wise into 14 mL of thaw medium in a sterile 15-mL conical tub. Centrifuge cells at 900 rpm for 4 minutes and resuspend in thaw medium. Transfer contents to the T75 tissue culture flask containing Thaw Medium and place flask in a humidified 37C/5% CO2 incubator. Switch to growth medium at first passage.Propagation Method: Aspirate medium, rinse once in DPBS, add 0.25% Trypsin/EDTA and swirl to coat the cell evenly. Add an equal volume of Growth Medium to inactivate Trypsin after 2-3 minutes incubation at 37C. Centrifuge cells at 900 rpm for 4 minutes and resuspend in growth medium. Cell should be passage or fed at least twice a week.Assay Protocol: Harvest cells from culture in growth medium and resuspend in assay medium. 2.2 Dispense 4000 cells/5 uL/well into 1536-well black/clear bottom plates using a Multidrop dispenser. After the cells were incubated at 37C for 5 hours, 23 nL of compounds dissolved in DMSO were transferred to the assay plate by a PinTool resulting in a 217-fold dilution. Incubate the plates for 16 hours at 37C, 5% CO2. Add 1 uL of 6X LiveBLAzer FRET B/G (CCF4-AM) Substrate Mixture to each well using a BioRAPTR dispenser and incubate the plates at room temperature for 2 hours. Measure fluorescence intensity at 460 and 530 nm emission and 405 nm excitation by an Envision detector. Data is expressed as the ratio of 460nm/530nm emissions. Add 4 uL of Cell-titer Glo to each well using BioRAPTR and incubate the plates at room temperature for 2 hours. Measure fluorescence intensity by a VewLux plate reader.
With `CN(C)CCCN1c2ccccc2Sc2ccc(C(F)(F)F)cc21`, the outcome was inactive.

For `O=C(CO)[C@@H](O)[C@H](O)[C@H](O)CO`, the result was inactive.

As to `CCOC(=O)CC(=O)OCC`, the outcome was inactive.

One may read the AC50 as the midpoint of the concentration-response curve, whichever way the signal moves. For the compound `O=C1c2c(O)ccc([N+](=O)[O-])c2C(=O)c2c([N+](=O)[O-])ccc(O)c21`, the AC50 was 25.4 µM (active).

With `C#CCC(Cc1cnc2nc(N)nc(N)c2n1)c1ccc(C(=O)N[C@@H](CCC(=O)O)C(=O)O)cc1` (stereo not given in full), the AC50 is 0.43 µM (active).

As for `C1CCN2C[C@@H]3C[C@@H](CN4CCCC[C@@H]34)[C@H]2C1`, the outcome was inactive.

Turning to `CC(C)(C)CC(C)(C)c1ccc(OCCO)cc1`, the AC50 is 5.43 µM (active) and the result was inactive.

For `c1ccc2sc(SSc3nc4ccccc4s3)nc2c1`, the result was inactive.

Turning to `O=C(O)c1c(Cl)c(Cl)c(Cl)c(Cl)c1-c1c2cc(I)c(=O)c(I)c-2oc2c(I)c(O)c(I)cc12`, the outcome was inactive.

Consider `NCCOCCN`, for which the result was inactive.

For `Brc1ccccc1-c1ccccc1`, the result was inactive.

With `[O-][n+]1cccc(CO)c1`, the outcome was inactive.

`CC(C)(C)NCC(O)c1ccc(O)c(CO)c1` (stereo not given): the result was inactive.

For the compound `Nc1ccc(Oc2ccc(Cl)cc2)cc1`, the result was inactive.

Regarding `OCCCCCCO`, the outcome was inactive.

For the compound `CC(C)(c1ccccc1)c1ccccc1`, the outcome was inactive.

On to `CN1CCN(c2c(F)cc3c(=O)c(C(=O)O)cn(CCF)c3c2F)CC1`, for which the outcome was inactive.

Consider `Cc1ncc(CO)c(CN)c1O`, for which the outcome was inactive.

`CC1=C(/C=C/C(C)=C/C=C/C(C)=C/C=C/C=C(C)/C=C/C=C(C)/C=C/C2=C(C)C[C@@H](O)CC2(C)C)C(C)(C)C[C@H](O)C1`: the AC50 is 38.8 µM (active).

As for `CCN(CC)c1ccc(C(=C2C=CC(=[N+](CC)CC)C=C2)c2ccccc2)cc1`, the AC50 is 4.15 µM (active).

Regarding `CC1CCCO1` (stereo not given), the result was inactive.

In the case of `O=C(O)c1ccccc1C(=O)O`, the result was inactive.

On to `On1nnc2ccccc21`, for which the outcome was inactive.

On to `O=C(NC1CCN(CCc2c[nH]c3ccccc23)CC1)c1ccccc1`, for which the result was inactive.

For the compound `CC1CS(=O)(=O)CCN1N=Cc1ccc([N+](=O)[O-])o1` (stereo not given), the result was inactive.

Turning to `FC(F)(F)C(Cl)Br` (stereo not given), the outcome was inactive.

For the compound `CC[C@@]1(O)C(=O)OCc2c1cc1n(c2=O)Cc2cc3c(CN(C)C)c(O)ccc3nc2-1`, the AC50 was 0.807 µM (active).

Take `OCc1ccccc1O`: the result was inactive.

Regarding `O=NN(CCCl)C(=O)NCCCl`, the outcome was inactive.

As for `CC/C=C/CCO`, the outcome was inactive.

For `CC(C)C(=O)OCC(=O)[C@@]12O[C@H](C3CCCCC3)O[C@@H]1C[C@H]1[C@@H]3CCC4=CC(=O)C=C[C@]4(C)[C@H]3[C@@H](O)C[C@@]12C`, the result was inactive.

For `Cc1cc(CC(C)CC(C)(C)C)n(O)c(=O)c1` (stereo not given) (tested in a mixture with another compound), the result was inactive.

Turning to `CCS(=O)(=O)CCn1c([N+](=O)[O-])cnc1C`, the outcome was inactive.

Turning to `O=C(O)Cn1c(C(=O)Nc2nc(-c3ccccc3Cl)cs2)cc2ccccc21`, the result was inactive.

For `CNc1ccc(O)cc1`, the result was inactive.

For the compound `COc1cc(Br)c(C[N+]2(CCOCCC3CCC4CC3C4(C)C)CCOCC2)cc1OC` (stereo not given), the result was inactive.

For the compound `N#C/C(=C1\SCC(c2ccccc2Cl)S1)n1ccnc1` (stereo not given), the outcome was inactive.

Turning to `C=CCCC`, the result was inactive.

As to `COc1ccc(CCNC[C@H](O)c2ccc(O)cc2)cc1OC`, the result was inactive.
